Source: PubChem BioAssay
FBPA Giardia inh: blocks Giardia fructose-bisphosphate aldolase activity; A8B2U2; purified Giardia FBPA; Potency, µM (series often up to 59.6 µM), actives largely listed as inhibitors; 290,000 tested, 0.71% active; note: nearly all actives have a fitted effect of over 55% in size
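40 nM FBPA preincubated 10 min at RT with compound (up to 57.5 uM final), then substrate plus GAPDH/TPI/NAD/arsenate coupling and diaphorase/resazurin added. Fluorescence read after 20 min at RT, 525/598 nm.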
LmPK inhibitor: LmPK (Leishmania mexicana) enzyme inhibition | Q27686 | 290,000 tested, 0.37% active | Potency, µM (titrated, usually from 57.5 µM), usual class: inhibitors | purified LmPK, Kinase-Glo ATP luminescence, 1 h
Target sequence (Q27686 whole entry, looked up): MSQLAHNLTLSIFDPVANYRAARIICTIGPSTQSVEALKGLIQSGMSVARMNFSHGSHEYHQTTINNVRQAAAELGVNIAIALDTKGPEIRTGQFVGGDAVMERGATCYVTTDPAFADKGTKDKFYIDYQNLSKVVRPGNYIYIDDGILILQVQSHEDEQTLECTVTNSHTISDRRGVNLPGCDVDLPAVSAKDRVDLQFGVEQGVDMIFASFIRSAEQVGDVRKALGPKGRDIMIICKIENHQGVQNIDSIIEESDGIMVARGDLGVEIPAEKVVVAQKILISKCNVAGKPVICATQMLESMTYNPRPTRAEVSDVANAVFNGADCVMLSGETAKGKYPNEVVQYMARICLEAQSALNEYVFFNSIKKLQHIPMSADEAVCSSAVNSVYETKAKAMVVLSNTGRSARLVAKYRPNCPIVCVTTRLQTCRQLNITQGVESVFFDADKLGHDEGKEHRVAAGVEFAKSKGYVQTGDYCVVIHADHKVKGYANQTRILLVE
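Screened at intermediate enzyme activity to detect both inhibitors and activators: LmPK at 0.1 nM, with a 0.5 nM enzyme column as activation reference. PEP 0.5 mM, ADP 0.1 mM; ATP detected by luminescence after 1 h.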
TbPYK inhibitor: blocks Trypanosoma brucei pyruvate kinase; Q57TT1; TbPYK enzyme, Kinase-Glo Plus ATP luminescence, 45 min; Potency, µM (highest dose often 76.8 µM), hits mostly inhibitors; 410,000 tested, 0.12% active; note: nearly all actives have a fitted effect of over 50% in size
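Enzyme and substrate buffer are dispensed first and compound is pin-transferred. ADP at 130 uM final then starts the reaction, which runs 45 min at room temperature. Detection reagent is added for 10 min before luminescence is imaged.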
RE007 growth inh: less growth of the S. pombe RE007 Vpr strain | S. pombe RE007 Vpr strain, BacTiter-Glo ATP luminescence, 24 h | Potency, µM (highest dose often 92.2 µM), most hits filed as inhibitors | 360,000 tested, 0.21% active | AID 651644; active = well fitted falling curve with a large enough effect; inconclusive = small, poorly fitted or top-dose-only effect; inactive = no such curve, though single readings can be large or run the other way; note: nearly all actives have a fitted effect of over 50% in size
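Fission yeast RE007 carrying one integrated HIV-1 vpr copy, seeded at OD 0.01 in PMG+AL medium with 23 nL pinned compound. Grown 24 h at 30 degrees; viability read by BacTiter-Glo luminescence after 5 min.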
Cycloheximide cs: counter-screen for Shiga toxin inhibitors: cycloheximide protein synthesis inhibition; cell reporter, cycloheximide protein synthesis inhibition counterscreen; max response, %; 300,000 tested, 12% active; AID 2314; in the data active = max response mostly above about 13%, no sharp cut-off; inactive = mostly below about 14%; note: read at 38.3 µM for the half of the compounds with a filed dose
Shiga toxin inh: inhibitors of Shiga toxin in Vero cells; Vero cells, Shiga toxin protein synthesis inhibition reporter; inhibition, % at 38.7 µM; 290,000 tested, 9.2% active; in the data active = inhibition mostly above about 28%, no sharp cut-off; inactive = mostly below about 43%
Large screens that a line does not name were inactive. Only a selection was taken, and hits are over-represented in it overall. Unless noted, calls come from the whole dose curve; as a rule, active = well fitted curve in the direction sought with a large enough effect; inconclusive = small, poorly fitted or top-dose-only effect, or another doubt; inactive = no such curve, though single readings can be large; an effect the other way counts as inactive or inconclusive.

Cn1c(C(=O)NC2CCCCC2)cc2c(=O)n3ccccc3nc21	Cycloheximide cs 23 (no result: FBPA Giardia inh)
CCCC1=NN(c2ccc([N+](=O)[O-])cc2)C(=O)/C1=C\N(C)C	Cycloheximide cs 11
CC1CCN(C2CC(=O)N(c3ccc(Br)cc3Br)C2=O)CC1 (configuration not stated)	RE007 growth inh 39.8µM
COC(=O)[C@@]12C[C@@H](CC(=O)N3CCCC3)C(=O)N(Cc3ccco3)C1=CCC(C)(C)C2	none (no result: FBPA Giardia inh, LmPK inhibitor, TbPYK inhibitor, Cycloheximide cs, Shiga toxin inh)
Cc1cccc(OCCCOc2cccc3cccnc23)c1C	RE007 growth inh inconclusive, Cycloheximide cs 21 (no result: FBPA Giardia inh)
Cc1[nH]c2ccc(C(=O)Nc3ccncc3)cc2c1C	Cycloheximide cs 23, Shiga toxin inh 50
O=C(NCCc1ccc([N+](=O)[O-])cc1)c1ccccc1	Cycloheximide cs 29, Shiga toxin inh 61
CCOC(=O)c1sc(=NC(=O)c2ccccc2)n(C)c1C	Cycloheximide cs 36, Shiga toxin inh 90
O=C(NCc1ccccc1)c1cc(=O)c2ccccc2o1	none
CN1CCN(c2ncnc3c2ncn3[C@H]2CN(C)C[C@@H](CO)O2)CC1	none (no result: FBPA Giardia inh, LmPK inhibitor, Cycloheximide cs, Shiga toxin inh)
Cc1cccc(C(=O)OCc2cc(=O)n3nc(-c4cccs4)sc3n2)c1	none (no result: FBPA Giardia inh, LmPK inhibitor, RE007 growth inh, Cycloheximide cs, Shiga toxin inh)
COc1ccccc1-c1cc(C(=O)NC2CCCC2)no1	Cycloheximide cs 16, Shiga toxin inh 71
Cc1c(Br)c([N+](=O)[O-])nn1CCCC(=O)NC(C)c1ccccc1 (configuration not stated)	none
Cc1ccc(-c2ccc(CCC(=O)O)n2-c2cccc(O)c2)cc1	Cycloheximide cs 40, Shiga toxin inh 121
CC(C)OC(=O)c1ccc(NC(=O)c2ccccc2)cc1	Cycloheximide cs 66, Shiga toxin inh 69
CC(=O)c1cccc(-n2c(CCC(=O)O)ccc2-c2ccccc2)c1	Cycloheximide cs 40, Shiga toxin inh 75
CCNC(=S)NNC(=O)c1csc2c1CCC(C)C2 (configuration not stated)	none
Cc1ccccc1Nc1nnc(SCC(=O)NC(=O)Nc2ccc3c(c2)OCCO3)s1	Cycloheximide cs 62.5, Shiga toxin inh 50.3 (no result: TbPYK inhibitor, RE007 growth inh)
CCOC(=O)C1CCN(C/C=C/c2ccccc2[N+](=O)[O-])CC1	none
Cc1ccc(NC(=O)Cn2ccn(Cc3ccc(Cl)cc3)c(=O)c2=O)cc1C	none (no result: FBPA Giardia inh, LmPK inhibitor, RE007 growth inh, Cycloheximide cs, Shiga toxin inh)
Nc1nonc1C(=O)NCCNCc1cccc(Cl)c1Cl	none (no result: FBPA Giardia inh, LmPK inhibitor, RE007 growth inh, Cycloheximide cs, Shiga toxin inh)
COc1ccc(OC)c(CNC(=O)CCc2c(C)nc3c(c2C)c(=O)n(C)c(=O)n3C)c1	none (no result: FBPA Giardia inh, LmPK inhibitor, RE007 growth inh, Cycloheximide cs, Shiga toxin inh)
C(=C\c1ccccc1)/CSc1nc2ncccc2[nH]1	Cycloheximide cs 25, Shiga toxin inh 53
Cc1cccc(C)c1NC(=O)C(=O)NCc1ccccn1	none (no result: FBPA Giardia inh)
CCOC(=O)C1CCCCN1S(=O)(=O)c1csc(C(N)=O)c1 (configuration not stated)	none (no result: FBPA Giardia inh, LmPK inhibitor, RE007 growth inh, Cycloheximide cs, Shiga toxin inh)
Cc1c(C#N)c(O)[nH]c(=O)c1N=Nc1ccc(Br)cc1C(=O)O	FBPA Giardia inh inconclusive
CCOC(=O)c1c(C)c[nH]c1C	none
Cc1cc(N/N=C/c2cccc(Cl)c2)nc(NCc2ccccc2)n1	Cycloheximide cs 23
C/C(CC(=O)Nc1ccc2c(c1)OCCO2)=N\NC(=O)c1ccccc1F	Cycloheximide cs 29.5, Shiga toxin inh 78.9
COc1ccccc1NC(=O)c1oc2ccccc2c1NC(=O)Cc1ccccc1	none (no result: FBPA Giardia inh, LmPK inhibitor, RE007 growth inh, Cycloheximide cs, Shiga toxin inh)
O=c1cc(-c2cccs2)oc2ccc(Cl)cc12	Cycloheximide cs 37, Shiga toxin inh 59
Cc1oc(-c2ccc(Cl)cc2)nc1Cn1c(=O)cc(C)c2c(C)nn(-c3cccc(F)c3)c21	none (no result: FBPA Giardia inh, LmPK inhibitor, RE007 growth inh, Cycloheximide cs, Shiga toxin inh)
CCC(Nc1ncnc2ccc(-c3c(C)noc3C)cc12)c1ccccc1 (configuration not stated)	none (no result: LmPK inhibitor, TbPYK inhibitor, RE007 growth inh)
CCOc1ccc(N2C(=O)CC(N(C)Cc3ccccc3)C2=O)cc1 (configuration not stated)	RE007 growth inh 35µM
COc1cccc2c1C(=O)O/C2=C/c1ccc2c(c1)OCO2	Cycloheximide cs 43, Shiga toxin inh 71 (no result: TbPYK inhibitor, RE007 growth inh)
c1ccc(-c2nnc(N3CCN(c4ccccn4)CC3)c3ccccc23)cc1	none
CC(=O)Nc1csc2ccccc12	none
O=S1(=O)C=C(Sc2nnc(-c3ccccc3)o2)c2ccccc21	TbPYK inhibitor inconclusive, RE007 growth inh 10µM
COc1ccc(-c2cc(C(=O)NCC(c3ccccc3)N(C)C)c3ccccc3n2)cc1OC (configuration not stated)	none
CCNc1c(NC(=O)c2ccccc2OCC)c(=O)oc2ccccc12	none (no result: FBPA Giardia inh, LmPK inhibitor, RE007 growth inh, Cycloheximide cs, Shiga toxin inh)
COc1cccc(NC(=O)/C=C\c2ccc(Cl)cc2)c1	none (no result: LmPK inhibitor, TbPYK inhibitor, RE007 growth inh, Cycloheximide cs, Shiga toxin inh)
Cc1ccc(CNC(=O)CN(c2ccc(Cl)cc2Cl)S(=O)(=O)c2ccccc2)cc1	none (no result: FBPA Giardia inh, LmPK inhibitor, RE007 growth inh, Cycloheximide cs, Shiga toxin inh)
Cc1ccc(NC(=O)Cn2c(=O)n(-c3ccc(Cl)c(Cl)c3)c(=O)c3c(C)c(C)sc32)c(C)c1	none (no result: FBPA Giardia inh, LmPK inhibitor, RE007 growth inh, Cycloheximide cs, Shiga toxin inh)
CCOc1ccc2nc(NC(=O)C(CC)Sc3nc(C)cc(=O)[nH]3)sc2c1 (configuration not stated)	Cycloheximide cs 29, Shiga toxin inh 90
Cc1cc(C)c(-n2c(SCc3nc4ccccc4s3)n[nH]c2=O)c(C)c1	none
CC(=O)NCCC(=O)Nc1nc(-c2ccccc2Cl)cs1	none
Cc1cc(C)c2sc(NC(=O)C3CC3)nc2c1	Cycloheximide cs 27, Shiga toxin inh 42
CCCc1ccc(-c2ccc(F)c(N)c2)nc1	LmPK inhibitor 16µM
CCCCn1c(N)c(N(CC)C(=O)c2c(C)noc2C)c(=O)[nH]c1=O	none (no result: FBPA Giardia inh, LmPK inhibitor, Cycloheximide cs, Shiga toxin inh)
O=C1NC(=S)/C(=C\c2ccc(-c3ccccc3Cl)o2)S1	Shiga toxin inh 31
CCS(=O)(=O)Nc1cc(-c2nc3cccnc3s2)ccc1C	Cycloheximide cs 66, Shiga toxin inh 87
O=C(NNc1ccnc2cc(Cl)ccc12)C1CCCCC1	none
COc1ccc(-c2cc3nc(-c4ccc(Br)cc4)cc(C(F)(F)F)n3n2)cc1	none (no result: FBPA Giardia inh, LmPK inhibitor, RE007 growth inh, Cycloheximide cs, Shiga toxin inh)
O/N=C/c1ccc(OCc2ccccc2)c(Br)c1	RE007 growth inh inconclusive, Cycloheximide cs 40, Shiga toxin inh 66
CC(C)CCNC(=O)c1cc2c(s1)-c1ccccc1S(=O)(=O)C2	RE007 growth inh inconclusive, Cycloheximide cs 16
O=C(NNc1nc2ccccc2s1)Nc1ccc(Cl)c(Cl)c1	Cycloheximide cs 40, Shiga toxin inh 60
C/C(=N/NC(=O)c1cccs1)c1cccc(NC(=O)C2CC2)c1	Cycloheximide cs 38, Shiga toxin inh 95
CCC(=O)NC(=S)Nc1ccc(-c2nc3ccccc3s2)cc1	Cycloheximide cs 49, Shiga toxin inh 69
CC1Cc2ccccc2N1C(=O)CN1CCC(n2nnc3cc(C(F)(F)F)ccc32)CC1 (configuration not stated)	none
COc1ccccc1OCC(=O)Nc1nc2c(s1)CCCC2	RE007 growth inh inconclusive, Cycloheximide cs 49, Shiga toxin inh 78 (no result: FBPA Giardia inh)
